Assay in all cases: NCI-60 one-dose screen, 48 h (100 = growth as untreated, 0 = no growth, -100 = all killed)
What all share (settings): 10 µM unless noted

The subject of experiment [1] is EKVX NSCLC.
For experiment [2], the system named is SN12C renal.
Experiment [3] concerns UO-31 renal.
Experiment [4] concerns TK-10 renal.
In experiment [5] the test system is ACHN renal.
For experiment [6], the system named is CAKI-1 renal.
In experiment [7] the test system is A498 renal.
In experiment [8] the test system is CCRF-CEM leukemia.
Experiment [9] has as its system MOLT-4 leukemia.
For experiment [10], the system named is SR leukemia.
For experiment [11], the system named is RPMI-8226 leukemia.
Experiment [12] concerns OVCAR-8 ovarian.
In experiment [13] the test system is OVCAR-5 ovarian.
Experiment [14] concerns SK-OV-3 ovarian.
The subject of experiment [15] is IGROV1 ovarian.
Experiment [16] deals with OVCAR-3 ovarian.
Experiment [17] deals with HS 578T breast.
In experiment [18] the test system is NCI/ADR-RES ovarian.
Experiment [19] deals with OVCAR-4 ovarian.

Results on nine compounds are retold here after PubChem BioAssay (NCI).

About 83,000 compounds went through this panel and 20% of them were active in at least one assay; those are over-represented in the sample as a whole.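 48-hour exposure, single concentration, 96-well plates; percent growth endpoint where 0 means no net growth. Active: below 10.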 Values without a mark were called inactive. Active and inactive are the calls of the source.

On to `CC1(c2ccccc2)CO1` (stereo not drawn), for which the growth is 111% in experiment [1]; 107% in experiment [2]; 85.8% in experiment [3]; 102% in [4]; 102% in experiment [5]; 107% in experiment [6]. The growth was 131% in experiment [7]; 97.7% in [8]; 99.6% in [9]; 104% in [10]; 103% in experiment [11]; 102% in experiment [12]. For the same compound, the growth in experiment [13] was 97.5%; in experiment [14], 107%; in experiment [15], 100%; in experiment [16], 114%; in [17], 97.4%; in [18] it was 113%.

`Cc1ccc(NCN2C(=O)c3ccccc3C2=O)c(C)n1`: the growth was 106% in experiment [1]; 111% in experiment [2]; 87.3% in experiment [3]; 119% in experiment [4]; 117% in experiment [5]; 105% in experiment [6]. For the same compound, the growth in experiment [7] was 88.7%; in experiment [9], 104%; in experiment [10], 119%; in [11], 105%; in experiment [12], 99.6%; in experiment [13], 111%. For the same compound, the growth was 119% in [19]; 113% in experiment [14]; 112% in [15]; 130% in experiment [16]; 110% in [17]; 106% in [18].

Regarding `CC(c1ccccc1)N1C(=O)CSC1=S` (stereo not drawn), the growth is 52.1% in [1]; 62.4% in experiment [2]; 49.2% in [3]; 42.3% in [4]; 50.7% in experiment [5]; 61.1% in experiment [6]. Further, the growth is 78.1% in [7]; 63.8% in experiment [8]; 28.3% in experiment [9]; 16.9% in experiment [11]; 34.2% in [12]; 91.2% in experiment [13]. The growth in [19] was 29.7%; in [14], 104%; in [15] it was -31.6% (active); in experiment [16], -13.1% (active); in experiment [17] it was 81.3%; in [18] it was -62.5% (active).

Turning to `Cc1nc(O)cc(=O)[nH]1`, the growth in experiment [1] was 108%; in experiment [2], 109%; in experiment [3] it was 72.8%; in experiment [4], 107%; in experiment [5], 107%; in [6], 109%. In addition, the growth in experiment [7] is 96.2%; in experiment [8], 106%; in experiment [10], 114%; in experiment [11], 114%; in experiment [12], 105%; in experiment [13] it was 110%. Also, the growth in experiment [19] is 114%; in [14] it was 121%; in [15], 106%; in [16], 115%; in experiment [17], 91.4%; in experiment [18] it was 108%.

With `Nc1ccn(C2CC(N)C(CO)O2)c(=O)n1` (stereo not drawn), the growth was 100% in experiment [1]; 67.4% in experiment [2]; 72.6% in [3]; 99.4% in experiment [4]; 20.1% in [5]; 42.3% in [6]. Further, the growth in experiment [7] was 100%; in experiment [9] it was 31%; in experiment [10], 54.5%; in experiment [11], 31.5%; in experiment [12], 45.6%; in experiment [13], 108%. The growth was 86.7% in [19]; 69.6% in experiment [14]; 87.1% in [15]; 115% in experiment [16]; 114% in experiment [17]; 46% in [18].

Consider `CCOC(=O)/C(C)=C\c1ccc(OC)c(OC)c1`, for which the growth was 102% in experiment [1]; 104% in [2]; 95.1% in experiment [3]; 104% in [4]; 103% in experiment [5]; 96.1% in experiment [6]. Further, the growth in experiment [7] is 95.7%; in experiment [8], 88.8%; in experiment [9], 94.5%; in experiment [10], 86.5%; in experiment [11], 103%; in experiment [12], 101%. For the same compound, the growth in experiment [13] is 99.3%; in experiment [19] it was 101%; in experiment [15] it was 105%; in [16], 103%; in [17] it was 108%; in experiment [18], 100%.

In the case of `COc1ccc(NNS(=O)(=O)O)cc1`, the growth is 104% in experiment [1]; 89.9% in experiment [2]; 90.4% in [3]; 103% in [4]; 97.4% in experiment [5]; 98.5% in experiment [6]. For the same compound, the growth is 69.5% in [7]; 99.2% in experiment [8]; 105% in [9]; 93.2% in experiment [10]; 98.4% in experiment [12]; 93.3% in experiment [13]. Besides, the growth is 111% in [19]; 102% in experiment [14]; 114% in [16]; 92.2% in [17]; 92.4% in experiment [18].

`O=S(Cc1ccccc1)/C(=C/NC(=S)Nc1cc(Cl)ccc1Cl)c1ccccc1` (stereo not drawn): the growth in experiment [1] is 99.3%; in experiment [2], 98.5%; in experiment [3], 83.9%; in experiment [4], 107%; in experiment [5] it was 99.9%; in [6], 97.1%. The growth in experiment [7] is 101%; in experiment [8], 99.6%; in experiment [11] it was 102%; in experiment [12], 113%; in [13], 100%; in experiment [19] it was 105%. The growth is 101% in experiment [14]; 95.8% in experiment [15]; 110% in experiment [16]; 102% in [17]; 105% in experiment [18].

Turning to `CCC(=O)C1C(=O)c2ccccc2C1=O`, the growth in [1] is 82.6%; in experiment [2] it was 109%; in experiment [3], 68.8%; in [4], 114%; in experiment [5], 115%; in [7] it was 114%. For the same compound, the growth in [8] is 107%; in [9] it was 136%; in [11], 115%; in [12], 99.8%; in [13], 103%; in experiment [19], 102%. The growth in experiment [14] is 116%; in experiment [16] it was 104%; in experiment [17], 135%; in [18] it was 106%.
